{"source": "PubChem BioAssay (EPA / NIEHS)", "note": "Calls of active or inactive are those of the source. The calls were made as follows: active = hit-call score of the fitted dose curve at least 0.9, where 1 is the maximum; inactive = score below 0.9."}
{"test": "CCTE_Padilla_ZF_Score.Blood_pooling: CCTE's 144 Hour Post-fertilization zebrafish Assay Score for Blood Pooling, Padilla Lab (AID 2284415)", "protocol": "CCTE_Padilla_ZF_Phenotype_Score is a whole embryo, multiplexed assay using zebrafish ova exposed for 144 hours post fertilization on a 96-well plate.CCTE_Padilla_ZF_Score.Blood_pooling is one of one assay component(s) measured or calculated from the CCTE_Padilla_ZF_Phenotype_Score assay. It is designed to make measurements of zebrafish development as detected with brightfield microscopy of developing zebrafish embryos.Data from the assay component CCTE_Padilla_ZF_Score.Blood_pooling was analyzed into 1 assay endpoints. This assay endpoint, CCTE_Padilla_ZF_Score.Blood_pooling, was analyzed in the positive analysis fitting direction relative to DMSO as the negative control and baseline of activity. Using a type of viability reporter, gain-of-signal activity can be used to understand changes in developmentals as they relate to the whole embryo. To generalize the intended target to other relatable targets, this assay endpoint is annotated to the zebrafish development intended target family, where the subfamily is swim bladder morphogenesis.\nZebrafish husbandry: Wild type adult zebrafish (Danio rerio; undefined outbred stock obtained from Aquatic Research Organisms, Hampton, NH, 03842) were housed in an AAALAC-approved animal facility at 28C with a 14:10 h light: dark cycle (lights on at 08:30 h). Adult fish (2-3 females per male; density = 15-20 adults per tank) were kept in one of several 9-liter (L) flow-through colony tanks (Aquaneering Inc., San Diego, CA). All adults in a colony tank were placed in a 2 L (static) breeding tank (Aquatic Habitats, Apopka, FL) one hour prior to light onset. Typically, adults from two to three colony tanks were mated on the same day. Two hours after light onset the adults were returned to the colony tank. All embryos were gathered from each breeder tank, pooled, and placed in a 28C water bath for 2 h, followed by two washes with 0.06% bleach (v/v) in 10% Hanks' Balanced Salt Solution (13.7 mM NaCl 0.54 mM KCl, 25 uM Na2HPO4, 130 uM CaCl2 100 um MgSO4 and 420 um NaHCO3,), hereafter referred to as Hanks' solution, for 5 min in order to remove any residual bacteria or fungi. Immediately following washing, the embryos were examined, and healthy embryos were separated from dead or unfertilized eggs and moved into fresh Hanks'. Chemical exposures: Zebrafish embryos were exposed in 96-well plates. Between 6- and 8-hours post fertilization (hpf), healthy embryos (with chorions) were transferred, one embryo per well, into 96 well (0.5 mL) microtiter plates (Cell Culture-Treated, Flat-Bottom Microplate 96 well [Corning Costar, Kennebunk, ME; Cat 09-761-145]) filled with 200 uL of Hanks' solution. A random number generator was used to assign the order in which the rows of embryos were plated in 96 well plates each week. After plating, the embryos were dosed with 0.8 uL of the chemical dosing solution then immediately sealed with AlumaSeal II (Excel Scientific Inc, Victorville, CA) to prevent volatilization of the chemicals, and then placed in a leakproof secondary container. These containers were placed in an incubator maintained on a 14:10 h light: dark cycle at 26C for rearing. On 5 dpf, live larvae were gently moved out of the plate with test chemicals and into a new 96 well mesh plate (Millipore Corp., Bedford, MA) with just the Hanks' solution. Once within the mesh well plate, the animals were rinsed with 400 uL of fresh Hanks' three times, and then the plates were covered with a non-adhesive material (Microseal A, BioRad, Hercules, CA), plate lid added, and then plate sides wrapped in Parafilm (PM992, Bermis Company, Neenah, WI), and returned to the incubator. […]"}
{"smiles": "FCOC(C(F)(F)F)C(F)(F)F", "outcome": "inactive"}
{"smiles": "O=P(O)(O)CCC(F)(F)C(F)(F)C(F)(F)C(F)(F)C(F)(F)C(F)(F)C(F)(F)C(F)(F)F", "outcome": "inactive"}
{"smiles": "O=C(O)CCC(F)(F)C(F)(F)C(F)(F)C(F)(F)C(F)(F)F", "outcome": "inactive"}
{"smiles": "O=C(CC(=O)C(F)(F)C(F)(F)C(F)(F)F)c1cccs1", "outcome": "inactive"}
{"smiles": "OCC(F)(F)C(F)(F)C(F)(F)C(F)(F)C(F)(F)C(F)(F)C(F)(F)C(F)(F)C(F)(F)C(F)(F)C(F)(F)F", "outcome": "inactive"}
{"smiles": "COC(=O)C(F)(F)C(F)(F)C(F)(F)C(F)(F)C(F)(F)F", "outcome": "inactive"}
{"smiles": "O=C(O)C(F)(F)OC(F)(F)C(F)(F)OC(F)(F)C(F)(F)OC(F)(F)C(F)(F)C(F)(F)C(F)(F)F", "outcome": "inactive"}
{"smiles": "FC(F)=C(F)C(F)(F)C(F)(F)C(F)(F)C(F)F", "outcome": "inactive"}
{"smiles": "FC(F)(F)C1(F)C(F)(F)C(F)(F)C(F)(F)C(F)(C(F)(F)F)C1(F)F", "note": "(centres undefined)", "outcome": "inactive"}
{"smiles": "FC(F)(F)C1(F)C(F)(F)C(F)(F)C(F)(F)C1(F)F", "outcome": "inactive"}
{"smiles": "NC(C(F)(F)F)C(F)(F)F", "outcome": "inactive"}
{"smiles": "C=CC(=O)OCCC(F)(F)C(F)(F)C(F)(F)C(F)(F)C(F)(F)C(F)(F)C(F)(F)C(F)(F)F", "outcome": "inactive"}
{"smiles": "CN(CCO)S(=O)(=O)C(F)(F)C(F)(F)C(F)(F)C(F)(F)C(F)(F)C(F)(F)C(F)(F)C(F)(F)F", "outcome": "inactive"}
{"smiles": "O=C(F)C(F)(F)C(F)(F)C(F)(F)C(=O)F", "outcome": "inactive"}
{"smiles": "FC1(F)C=CC(F)(F)C1(F)F", "outcome": "inactive"}
{"smiles": "O=C(OC(=O)C(F)(F)C(F)(F)F)C(F)(F)C(F)(F)F", "outcome": "inactive"}
{"smiles": "O=CC(F)(F)C(F)(F)C(F)(F)F", "outcome": "inactive"}
{"smiles": "O=C(O)CCC(F)(F)C(F)(F)C(F)(F)C(F)(F)C(F)(F)C(F)(F)F", "outcome": "inactive"}
{"smiles": "O=P(O)(O)CCC(F)(F)C(F)(F)C(F)(F)C(F)(F)C(F)(F)C(F)(F)F", "outcome": "inactive"}
{"smiles": "FC(OC(F)(F)C(F)(F)C(F)(F)F)C(F)(F)F", "note": "(centres undefined)", "outcome": "inactive"}
{"smiles": "C=CC(F)(F)C(F)(F)C(F)(F)C(F)(F)F", "outcome": "inactive"}
{"smiles": "O=C1OC(=O)C(F)(F)C1(F)F", "outcome": "inactive"}
{"smiles": "FC(F)(F)N1C(F)(F)C(F)(F)OC(F)(F)C1(F)F", "outcome": "inactive"}
{"smiles": "O=CC(F)(F)C(F)(F)C(F)(F)C(F)F", "outcome": "inactive"}
